Reference: PubChem BioAssay AID1159580 (chemical genetic matrix, 2015)
The whole screen tested about 5,500 compounds, of which about 2,000 (36%) were called active. Roughly 18% stayed inconclusive and do not appear here. Some of the results follow. Values without a mark were called inactive. No stated cut-off is given here; in the data, active means normalized growth mostly below about 0.91 (no sharp cut-off); inconclusive means no clear call, values can overlap the other calls; inactive means mostly above about 0.92.

Assay: chemical genetic growth profiling, strain panel (AID 1159580);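 further: tested at 20 µM; growth read once vehicle control cultures reached saturation at 30 °C; 1 = growth at the plate median or of vehicle wells; lower values mean less growth of the strain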
Conditions: growth OD
[1] = S. cerevisiae deletion strains, locus YMR307W, strain GAS1, active compounds read low
[2] = S. cerevisiae deletion strains, locus YJL095W, strain BCK1, active compounds read low

NC/C=C\C(=O)O
normalized growth (S. cerevisiae deletion strains, locus YAL013W, strain DEP1, active compounds read low): 1
normalized growth (S. cerevisiae deletion strains, locus YAL040C, strain CLN3, active compounds read low): 0.994
normalized growth (S. cerevisiae deletion strains, locus YER002W, strain NOP16, active compounds read low): 1.01
normalized growth (S. cerevisiae deletion strains, locus YGR229C, strain SMI1, active compounds read low): 1.02
normalized growth [1]: 1
normalized growth (S. cerevisiae deletion strains, locus YNL175C, strain NOP13, active compounds read low): 1
normalized growth (S. cerevisiae deletion strains, locus YNL197C, strain WHI3, active compounds read low): 0.985
normalized growth (S. cerevisiae deletion strains, locus YNL224C, strain SQS1, active compounds read low): 0.993
normalized growth (S. cerevisiae deletion strains, locus YOR083W, strain WHI5 (second series), active compounds read low): 1.02

CCC(C)c1cnc(CC(C)C)c(=O)n1O (centres undefined)
normalized growth (S. cerevisiae deletion strains, locus YBR021W, strain FUR4, active compounds read low): 1.01
normalized growth (S. cerevisiae deletion strains, locus YBR229C, strain ROT2, active compounds read low): 1.01
normalized growth (S. cerevisiae deletion strains, locus YCL029C, strain bik1, active compounds read low): 1.02
normalized growth (S. cerevisiae deletion strains, locus YDL035C, strain GPR1, active compounds read low): 0.818 (active)
normalized growth (S. cerevisiae deletion strains, locus YDL074C, strain BRE1, active compounds read low): 0.876
normalized growth (S. cerevisiae deletion strains, locus YDL101C, strain DUN1, active compounds read low): 1.02
normalized growth (S. cerevisiae deletion strains, locus YDL134C, strain PPH21, active compounds read low): 1.04
normalized growth (S. cerevisiae deletion strains, locus YDL185W, strain tfp1, active compounds read low): 0.231 (active)
normalized growth (S. cerevisiae deletion strains, locus YDL192W, strain arf1, active compounds read low): 0.933
normalized growth (S. cerevisiae deletion strains, locus YDR101C, strain arx1, active compounds read low): 0.993
normalized growth (S. cerevisiae deletion strains, locus YDR162C, strain NBP2, active compounds read low): 0.545 (active)
normalized growth (S. cerevisiae deletion strains, locus YDR318W, strain mcm21, active compounds read low): 1.03
normalized growth (S. cerevisiae deletion strains, locus YDR388W, active compounds read low): 1.02
normalized growth (S. cerevisiae deletion strains, locus YDR502C, strain sam2, active compounds read low): 0.967
normalized growth (S. cerevisiae deletion strains, locus YEL061C, strain CIN8, active compounds read low): 0.846 (active)
normalized growth (S. cerevisiae deletion strains, locus YER110C, active compounds read low): 1.02
normalized growth (S. cerevisiae deletion strains, locus YER155C, strain BEM2, active compounds read low): 1.01
normalized growth (S. cerevisiae deletion strains, locus YER167W, strain BCK2, active compounds read low): 0.998
normalized growth (S. cerevisiae deletion strains, locus YGL078C, strain dbp3, active compounds read low): 0.87 (active)
normalized growth (S. cerevisiae deletion strains, locus YGL086W, strain mad1, active compounds read low): 0.946
normalized growth (S. cerevisiae deletion strains, locus YGL248W, strain PDE1, active compounds read low): 1.04
normalized growth (S. cerevisiae deletion strains, locus YGR078C, strain PAC10, active compounds read low): 0.905
normalized growth (S. cerevisiae deletion strains, locus YGR135W, strain pre9, active compounds read low): 0.977
normalized growth (S. cerevisiae deletion strains, locus YGR252W, strain gcn5, active compounds read low): 1.1
normalized growth (S. cerevisiae deletion strains, locus YHR079C, strain IRE1 (second series), active compounds read low): 1.02
normalized growth (S. cerevisiae deletion strains, locus YHR094C, strain hxt1, active compounds read low): 1.01
normalized growth (S. cerevisiae deletion strains, locus YHR129C, strain ARP1, active compounds read low): 0.894 (active)
normalized growth (S. cerevisiae deletion strains, locus YHR200W, strain rpn10, active compounds read low): 0.961
normalized growth (S. cerevisiae deletion strains, locus YIL066C, strain RNR3, active compounds read low): 0.994
normalized growth (S. cerevisiae deletion strains, locus YIL073C, strain SPO22, active compounds read low): 1.18
normalized growth (S. cerevisiae deletion strains, locus YIL125W, strain kgd1, active compounds read low): 0.815 (active)
normalized growth (S. cerevisiae deletion strains, locus YIR030C, strain dcg1, active compounds read low): 1.01
normalized growth [2]: 0.981
normalized growth (S. cerevisiae deletion strains, locus YJL134W, strain LCB3, active compounds read low): 0.993
normalized growth (S. cerevisiae deletion strains, locus YJL168C, strain set2, active compounds read low): 1.02
normalized growth (S. cerevisiae deletion strains, locus YJL187C, strain SWE1 (second series), active compounds read low): 1.01
normalized growth (S. cerevisiae deletion strains, locus YJR043C, strain POL32, active compounds read low): 0.645 (active)
normalized growth (S. cerevisiae deletion strains, locus YJR075W, strain HOC1, active compounds read low): 0.837 (active)
normalized growth (S. cerevisiae deletion strains, locus YKL009W, strain mrt4, active compounds read low): 0.936
normalized growth (S. cerevisiae deletion strains, locus YKL068W, active compounds read low): 0.864 (active)
normalized growth (S. cerevisiae deletion strains, locus YKL085W, strain MDH1 (second series), active compounds read low): 0.771 (active)
normalized growth (S. cerevisiae deletion strains, locus YKL085W, strain MDH1, active compounds read low): 0.771 (active)
normalized growth (S. cerevisiae deletion strains, locus YKR001C, strain vps1, active compounds read low): 0.963
normalized growth (S. cerevisiae deletion strains, locus YLR039C, strain RIC1, active compounds read low): 0.771
normalized growth (S. cerevisiae deletion strains, locus YLR058C, strain SHM2, active compounds read low): 1.02
normalized growth (S. cerevisiae deletion strains, locus YLR102C, strain apc9, active compounds read low): 1.02
normalized growth (S. cerevisiae deletion strains, locus YLR262C, strain YPT6, active compounds read low): 0.806
normalized growth (S. cerevisiae deletion strains, locus YLR268W, strain sec22, active compounds read low): 1.01
normalized growth (S. cerevisiae deletion strains, locus YLR371W, strain rom2, active compounds read low): 1.04
normalized growth (S. cerevisiae deletion strains, locus YLR418C, strain cdc73, active compounds read low): 0.991
normalized growth (S. cerevisiae deletion strains, locus YML016C, strain PPZ1, active compounds read low): 1.01
normalized growth (S. cerevisiae deletion strains, locus YML032C, strain rad52, active compounds read low): 1.01
normalized growth (S. cerevisiae deletion strains, locus YML124C, strain tub3, active compounds read low): 1.02
normalized growth (S. cerevisiae deletion strains, locus YMR078C, strain ctf18, active compounds read low): 1.01
normalized growth (S. cerevisiae deletion strains, locus YMR223W, strain ubp8, active compounds read low): 1.01
normalized growth [1]: 0.534 (active)
normalized growth (S. cerevisiae deletion strains, locus YNL067W, strain RPL9B, active compounds read low): 0.955
normalized growth (S. cerevisiae deletion strains, locus YNL153C, strain GIM3, active compounds read low): 0.881
normalized growth (S. cerevisiae deletion strains, locus YNL233W, strain BNI4, active compounds read low): 0.969
normalized growth (S. cerevisiae deletion strains, locus YNL250W, strain rad50, active compounds read low): 0.906
normalized growth (S. cerevisiae deletion strains, locus YNL271C, strain bni1, active compounds read low): 0.78 (active)
normalized growth (S. cerevisiae deletion strains, locus YNL298W, strain CLA4, active compounds read low): 0.708 (active)
normalized growth (S. cerevisiae deletion strains, locus YNL307C, strain MCK1, active compounds read low): 1.02
normalized growth (S. cerevisiae deletion strains, locus YNL322C, strain KRE1, active compounds read low): 0.579 (active)
normalized growth (S. cerevisiae deletion strains, locus YNR052C, strain pop2, active compounds read low): 1.03
normalized growth (S. cerevisiae deletion strains, locus YOL006C, strain TOP1, active compounds read low): 1.21
normalized growth (S. cerevisiae deletion strains, locus YOL012C, strain htz1): 0.477
normalized growth (S. cerevisiae deletion strains, locus YOL147C, strain pex11, active compounds read low): 1
normalized growth (S. cerevisiae deletion strains, locus YOR061W, strain CKA2, active compounds read low): 0.997
normalized growth (S. cerevisiae deletion strains, locus YOR069W, strain VPS5, active compounds read low): 0.998
normalized growth (S. cerevisiae deletion strains, locus YOR136W, strain idh2, active compounds read low): 1.03
normalized growth (S. cerevisiae deletion strains, locus YOR144C, strain elg1, active compounds read low): 1.01
normalized growth (S. cerevisiae deletion strains, locus YOR184W, strain ser1, active compounds read low): 0.957
normalized growth (S. cerevisiae deletion strains, locus YOR316C, strain cot1, active compounds read low): 1.03
normalized growth (S. cerevisiae deletion strains, locus YPL055C, strain LGE1, active compounds read low): 0.548 (active)
normalized growth (S. cerevisiae deletion strains, locus YPL241C, strain CIN2, active compounds read low): 0.717 (active)
normalized growth (S. cerevisiae deletion strains, locus YPR119W, strain clb2, active compounds read low): 1.01
normalized growth (S. cerevisiae deletion strains, locus YPR141C, strain kar3, active compounds read low): 0.844 (active)
normalized growth (S. cerevisiae deletion strains, locus YPR163C, strain tif3, active compounds read low): 1.02
normalized growth (S. cerevisiae deletion strains, locus YPR167C, strain met16, active compounds read low): 1.01
normalized growth (S. cerevisiae deletion strains, strain wtn01, active compounds read low): 0.902
normalized growth (S. cerevisiae strains, strain wild type, active compounds read low): 0.275 (active)

CC(C)c1c(CN(C)C(C)Cc2ccccc2)n(C)n(-c2ccccc2)c1=O (centres undefined)
normalized growth (S. cerevisiae deletion strains, locus YHR030C, strain SLT2, active compounds read low): 0.997
normalized growth (S. cerevisiae deletion strains, locus YHR079C, strain IRE1, active compounds read low): 1.01
normalized growth [2]: 0.992
normalized growth (S. cerevisiae deletion strains, locus YJR066W, strain TOR1, active compounds read low): 0.938
normalized growth (S. cerevisiae deletion strains, locus YLR113W, strain HOG1, active compounds read low): 1.01
normalized growth (S. cerevisiae deletion strains, locus YNL183C, strain NPR1, active compounds read low): 0.935
normalized growth (S. cerevisiae deletion strains, locus YOR231W, strain MKK1, active compounds read low): 1
normalized growth (S. cerevisiae deletion strains, locus YPL256C, strain CLN2, active compounds read low): 0.971
